Most compounds without a hit are left out; they make up all but 3.9% or so of the library.
HIF-2a block = HIF-2a reporter inhibitors, primary screen, luminescence, 786-0 RCC cells; 786-0 RCC cells HIF-2a reporter, luciferase luminescence, overnight; inhibition, % at 18.8 µM; 360,000 compounds, 0.72% hits; AID 624352, 2012;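 active means inhibition of the luminescence signal of 40% or more relative to plate controls, in a single-dose primary screen at 18.75 µM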
KKLEB tox = cytotoxicity in KKLEB CF airway cells, primary screen, cytotoxicity control for CF NF-kB inhibitor project, cell-based, uHTS, fluorescence assay plates; KKLEB CF airway cells viability, ATPlite luminescence, overnight; stronger effect = lower value; cells stimulated with P. aeruginosa culture filtrate; activity change (cytotoxicity), % at 5 µM; 360,000 compounds, 0.36% hits; AID 602141, 2011;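 active means corrected activity change at or below -50% at 5 µM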
TROY NFkB inh = inhibitors of TROY-driven NF-kB signaling, primary screen, Q293 LMP1-TROYcd cells, NF-kB luciferase, uHTS. 360,000 compounds, 0.98% hits. Q293 LMP1-TROYcd NF-kB luciferase reporter, 4 h. inhibition, % at 10 µM;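 active means compounds whose plate-normalised and pattern-corrected inhibition of the luciferase reporter signal at the single screening dose is 50% or more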
TWEAK Fn14 block = inhibitors of TWEAK-Fn14 signaling, primary screen, luciferase reporter cells, uHTS; TWEAK-stimulated Fn14 reporter cells, luciferase luminescence, 8 h; inhibition, % at 10 µM; 360,000 compounds, 2% hits; AID 1159606, 2016; in the data active means inhibition above about 50%
Peg3 prom inh-1 = Peg3 promoter-driven luciferase inhibitors, primary screen, cell-based, HeLa, luciferase luminescence. HeLa PEG-Prom luciferase reporter, overnight. inhibition, % at 20 µM. 360,000 compounds, 1.7% hits. AID 588405, 2011;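 active means inhibition of at least 50% at 20 µM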
CF NFkB inh = inhibitors of PAF-induced NF-kB signaling, primary screen, cell-based, GFP fluorescence, uHTS; KKLEB NF-kB-GFP reporter, GFP fluorescence overnight; inhibition, % at 5 µM; 360,000 compounds, 0.86% hits;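 active means at least 50% inhibition at 5 µM, scaled per plate between neutral and stimulator controls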;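 further: PAF is a Pseudomonas aeruginosa culture filtrate used as stimulus; plate controls were PAF-stimulated DMSO wells for no effect and unstimulated DMSO wells for full effect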
Peg3 prom inh-2 = Peg3 promoter reporter inhibitors, retest, confirmation, cell-based, HeLa, luciferase reporter, single concentration | shares compounds with Peg3 prom inh-1 | AID 602417, 2012 | HeLa PEG-Prom luciferase reporter, luminescence, overnight | 1,300 compounds, 84% hits | inhibition, % at 20 µM;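 active means at 20 µM dose, 40% or more inhibition averaged across four replicates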
* hit, by the source's call.

Cc1ccc(C(=O)N/N=C/c2ccc([N+](=O)[O-])s2)cc1 was read as HIF-2a block 91*, KKLEB tox -5, TROY NFkB inh 42, TWEAK Fn14 block 95*, Peg3 prom inh-1 82*, CF NFkB inh 6 and Peg3 prom inh-2 80*.
Screening CCC(C)(C)NC(=O)C1CCN(c2nc(C)cc(C)n2)CC1 returned HIF-2a block 13, KKLEB tox -6, TROY NFkB inh -5, TWEAK Fn14 block 17, Peg3 prom inh-1 -2 and CF NFkB inh 10.
Screening CCCN(CCC)S(=O)(=O)c1ccc(Cl)c([N+](=O)[O-])c1 returned HIF-2a block 34, KKLEB tox -50*, TROY NFkB inh 33, TWEAK Fn14 block 17, Peg3 prom inh-1 94*, CF NFkB inh 60* and Peg3 prom inh-2 40.
Screening CS(=O)(=O)c1ccc(C(=O)OCC(=O)N2CCOCC2)cc1[N+](=O)[O-] returned HIF-2a block 6, KKLEB tox -7, TROY NFkB inh 3, TWEAK Fn14 block 40, Peg3 prom inh-1 0 and CF NFkB inh 43.
`CCCc1ccc(Oc2coc3cc(OCC(=O)Nc4ccccc4C)ccc3c2=O)cc1` gave HIF-2a block 9, KKLEB tox -5, TROY NFkB inh 22, TWEAK Fn14 block -31, Peg3 prom inh-1 14 and CF NFkB inh 13.
CN(C)c1ccc(/C=C/c2ccc3c4ccccc4ccc3[n+]2-c2ccccc2)cc1 was read as HIF-2a block 96*, KKLEB tox -10, TROY NFkB inh 72*, TWEAK Fn14 block 74*, Peg3 prom inh-1 106*, CF NFkB inh -131 and Peg3 prom inh-2 100*.
CCOc1cccc(/C=N/NC(=S)Nc2cc(S(=O)(=O)N3CCOCC3)ccc2N2CCOCC2)c1O was read as HIF-2a block 19, KKLEB tox -6, TROY NFkB inh -26, TWEAK Fn14 block 44, Peg3 prom inh-1 53*, CF NFkB inh 15 and Peg3 prom inh-2 57*.
Screening Cc1ccccc1NC(=O)C(=Cc1ccc(C(=O)O)cc1)C(=O)Nc1ccccc1C returned HIF-2a block 42*, KKLEB tox -44, TROY NFkB inh 16, TWEAK Fn14 block 78*, Peg3 prom inh-1 59*, CF NFkB inh 0 and Peg3 prom inh-2 50*.
`O=C(Nc1ncc([N+](=O)[O-])s1)c1ccc2c(c1)OCO2` gave HIF-2a block 61*, KKLEB tox -11, TROY NFkB inh 84*, TWEAK Fn14 block 103*, Peg3 prom inh-1 70*, CF NFkB inh 46 and Peg3 prom inh-2 64*.
`O=C(Nc1ccc(-c2nc3ccccc3o2)cc1)c1ccc(N2CCOCC2)c([N+](=O)[O-])c1` gave HIF-2a block -82, KKLEB tox -51*, TROY NFkB inh 32, TWEAK Fn14 block 45, Peg3 prom inh-1 51*, CF NFkB inh 52* and Peg3 prom inh-2 48*.
`CCN(C(=O)CSc1nc2n[nH]c(C)c2c(=N)n1-c1ccc(Cl)c(C)c1)c1cccc(C)c1` gave HIF-2a block 18, KKLEB tox 6, TROY NFkB inh 43, TWEAK Fn14 block 28, Peg3 prom inh-1 72*, CF NFkB inh 27 and Peg3 prom inh-2 49*.
Screening Cc1c(CCC(=O)NCC(=O)NCC(=O)O)c(=O)oc2cc3oc4c(c3cc12)CCCC4 returned HIF-2a block 26, KKLEB tox -2, TROY NFkB inh -10, TWEAK Fn14 block 9, Peg3 prom inh-1 4 and CF NFkB inh -2.
`CSCCC1NC(=O)C(C(C)=Nc2ccccc2)=C1O` (stereo unspecified) gave HIF-2a block -89, KKLEB tox 2, TROY NFkB inh -21, TWEAK Fn14 block -2, Peg3 prom inh-1 -82 and CF NFkB inh 15.
For CC(C)OCCCNC(=O)CNC(=O)c1ccc(Cl)c(Cl)c1 the results were HIF-2a block 13, KKLEB tox 9, TROY NFkB inh 5, TWEAK Fn14 block -9, Peg3 prom inh-1 15 and CF NFkB inh -3.
For Cc1ccccc1NC(=O)Nc1nc(C(N)C2CCCCC2)cs1 (stereo unspecified) the results were HIF-2a block 2, KKLEB tox -14, TROY NFkB inh -3, TWEAK Fn14 block -52, Peg3 prom inh-1 86*, CF NFkB inh 18 and Peg3 prom inh-2 81*.
Cn1c(=O)c2[nH]c(NCCCN3CCOCC3)nc2n(C)c1=O was read as HIF-2a block 5, KKLEB tox -8, TROY NFkB inh 1, TWEAK Fn14 block -1, Peg3 prom inh-1 1 and CF NFkB inh 24.
Screening CCCCNC(=S)N/N=C1\C(=O)c2cccc3cccc1c23 returned HIF-2a block -2, KKLEB tox 7, TROY NFkB inh 7, TWEAK Fn14 block -12, Peg3 prom inh-1 -7 and CF NFkB inh -5.
Screening CS(=O)(=O)NC1c2cccc3cccc(c23)C1Sc1nncn1/N=C/c1ccco1 (stereo unspecified) returned HIF-2a block 15, KKLEB tox -9, TROY NFkB inh -10, TWEAK Fn14 block 10, Peg3 prom inh-1 12 and CF NFkB inh 6.
CC1=C(C)C(=O)C(CCCCC#CCCCC#CCO)=C(C)C1=O was read as HIF-2a block 10, KKLEB tox 2, TROY NFkB inh 10, TWEAK Fn14 block 24, Peg3 prom inh-1 6 and CF NFkB inh 44.
Screening CC(C)CC(N)c1csc(NC(=O)Nc2ccccc2C(C)C)n1 (stereo unspecified) returned HIF-2a block 9, KKLEB tox -8, TROY NFkB inh 11, TWEAK Fn14 block 8, Peg3 prom inh-1 72*, CF NFkB inh 9 and Peg3 prom inh-2 84*.
For O=C(c1ccoc1)N1CCN(c2cc(-c3cccnc3)nc3cc(-c4cccc(Cl)c4)nn23)CC1 the results were HIF-2a block -6, KKLEB tox -1, TROY NFkB inh -4, TWEAK Fn14 block 0, Peg3 prom inh-1 54*, CF NFkB inh 4 and Peg3 prom inh-2 29.
Screening O=C1CC(c2ccc(O)c(O)c2)Oc2cc(O)cc(O)c21 (stereo unspecified) returned HIF-2a block -43, KKLEB tox -8, TROY NFkB inh -40, TWEAK Fn14 block 3, Peg3 prom inh-1 -19 and CF NFkB inh 18.
Screening NC(=O)SCC(=O)Nc1ccc(Cl)c(Cl)c1 returned HIF-2a block 13, KKLEB tox 16, TROY NFkB inh -39, TWEAK Fn14 block -5, Peg3 prom inh-1 66*, CF NFkB inh -17 and Peg3 prom inh-2 -9.

Screening results (PubChem)
